Test results taken from PubChem BioAssay (NCATS).
Records with an inconclusive call do not appear. Where a call stands in place of a potency, no number is given. The source made the active and inactive calls. The call rests on the fitted dose curve; in most records, active means well fitted cell-killing curve with a large enough effect; inconclusive means small, poorly fitted or top-dose-only effect; inactive means flat fitted curve, though single readings scatter.

test: qHTS of pediatric cancer cell lines to identify multiple opportunities for drug repurposing: Primary screen for Rh18 cells (AID 1347102); details: Rh18 rhabdomyosarcoma viability, CellTiter-Glo luminescence, 48 h; series mostly up to 46 µM; further: nearly all actives have a fitted effect of over 65% in size
Text: Drug repurposing or repositioning has been offered as a strategy for drug development in oncology programs. This approach has special potential for childhood cancers and other rare or orphan diseases, where the expected return on new drug development has been a disincentive to pharmaceuticals.
In this project we exploit the poly-pharmacology of drugs to discover new indications via phenotypic screening of a panel of 19 well-characterized cell lines derived from solid tumors seen in children and adolescents. The goal is to identify approved drugs with previously unrecognized anticancer properties that has the potential to reveal new mechanisms and biological processes involved in carcinogenesis or drug resistance. We employed a titration-based paradigm (quantitative high-throughput screening or qHTS), where all compounds were tested at multiple concentrations for their effect on cell viability. Concentration-response curves (CRCs) were derived directly from the primary screen, and both potency and efficacy values were used to identify compounds with robust bioactivity profiles. We screened the NIH Chemical Genomics Center (NCGC) Pharmaceutical Collection (NPC) and Mechanism Interrogation Plate (MIPE) small molecule collections of approved and investigational compounds against these cell lines; and measured metabolically active cells after 48 hours of compound treatment as a proxy for cell viability.
Assay Submitter: Nathalia J. Martinez, National Center for Advancing Translational Sciences, National Institutes of Health, Rockville, MD, USA; email: natalia.martinez@nih.gov
[1] Shen, M et al. Quantitative high-throughput phenotypic screening of pediatric cancer cell lines identifies multiple opportunities for drug repurposing. Oncotarget 2017 Dec 19;9(4):4758-4772. PMID 29435139.
The cells were obtained from University of North Carolina (UNC), Pediatric Preclinical Testing Program (PPT), and Coriell Institute (CI).
qHTS cell viability assay:
Cells were assayed in growth media at a density of 500-1,000 cells/well. Five microliters of cells were dispensed into 1,536-well, white, solid-bottom, TC-treated plates (Greiner Bio One) using a multidrop dispenser and incubated at 37 degrees C, 5% CO2, under a humidified atmosphere for 5 hours. Twenty-three nanoliters of compounds and controls (neutral control DMSO or positive control bortezomib at final concentration of 2.3 µM) were subsequently transferred by Kalypsys pintool. For primary screens, the MIPE collection was tested at 11-point dilutions (final concentrations range from 0.78 nM to 46 µM) and the NPC collection at 8-point dilutions (final concentrations range from 0.59 nM to 46 µM). Compounds tested in follow-up screens were assayed at 11-point dilutions. Cells were incubated for 48 hours, followed by addition of 3 µL of CellTiter-Glo (Promega). After a 15 min incubation at room temperature, samples were analyzed for luminescence intensity using a ViewLux High-throughput CCD imager equipped with clear filters.
Potency means the concentration at half of the fitted maximal effect.

Row | Compound | Potency
1 | CC(C)(Oc1ccc(Cl)cc1)C(=O)O | inactive
2 | COc1c2occc2c(OC)c2c(=O)cc(C)oc12 | inactive
3 | CC(=O)OCC(=O)[C@@]12OC(C)(C)O[C@@H]1C[C@H]1[C@@H]3C[C@H](F)C4=CC(=O)C=C[C@]4(C)[C@@]3(F)[C@@H](O)C[C@@]12C | inactive
4 | CC(C)NC[C@@H](O)COc1cccc2ccccc12 | inactive
5 | C[C@H](CCC(=O)O)[C@H]1CC[C@H]2[C@@H]3C(=O)C[C@@H]4CC(=O)CC[C@]4(C)[C@H]3CC(=O)[C@]12C | inactive
6 | CCCCOc1cc(C(=O)NCCN(CC)CC)c2ccccc2n1 | inactive
7 | O=S1(=O)c2cccc3cccc(c23)N1CCCN1CCN(c2ccc(F)cc2)CC1 | inactive
8 | COc1cc(N)c(Cl)cc1C(=O)NC1CCN(CCCOc2ccc(F)cc2)CC1OC (stereo not given) | inactive
9 | NCCC(O)(P(=O)(O)O)P(=O)(O)O | inactive
10 | CCCSS/C(CCO)=C(\C)N(C=O)Cc1cnc(C)nc1N | inactive
11 | C/C=C(/C(=C/C)c1ccc(O)cc1)c1ccc(O)cc1 | inactive
12 | NC(=O)c1cc[n+](CC2=C(C(=O)[O-])N3C(=O)[C@@H](NC(=O)Cc4cccs4)[C@H]3SC2)cc1 | inactive
13 | CC(C)=CCC1C(=O)N(c2ccccc2)N(c2ccccc2)C1=O | inactive
14 | CCOC(=O)/C=C(C)/C=C/C=C(C)/C=C/c1c(C)cc(OC)c(C)c1C | inactive
15 | CCN1CCC[C@H]1CNC(=O)c1c(OC)ccc(Br)c1OC | inactive
16 | C/C=C/c1ccc(OC)cc1 | inactive
17 | COc1cccc(OC)c1C(=O)N[C@@H]1C(=O)N2[C@@H]1SC(C)(C)[C@@H]2C(=O)O | inactive
18 | CCOC(=O)[C@H](CCc1ccccc1)N[C@@H](C)C(=O)N1Cc2ccccc2C[C@H]1C(=O)O | inactive
19 | CN(C)/N=N/c1nc[nH]c1C(N)=O | inactive
20 | NC(CO)(CO)CO | inactive

Row | Compound | Potency
21 | C[n+]1c2cc(N)ccc2cc2ccc(N)cc21 (tested in a mixture with another compound) | 8.41 µM (active)
22 | CN1CCN(CCCN2c3ccccc3Sc3ccc(S(=O)(=O)N(C)C)cc32)CC1 | 23.7 µM (active)
23 | CC(=O)[C@H]1CC[C@H]2[C@@H]3C[C@H](C)C4=CC(=O)CC[C@]4(C)[C@H]3[C@@H](O)C[C@]12C | inactive
24 | CCN(CCCc1ccccc1)CCCc1ccccc1 | inactive
25 | O=C1OC(c2ccc(O)cc2)(c2ccc(O)cc2)c2ccccc21 | inactive
26 | CC(=O)OCC(=O)NCCCOc1cccc(CN2CCCCC2)c1 | inactive
27 | C[C@H]1C[C@H]2[C@@H]3CCC4=CC(=O)C=C[C@]4(C)[C@@]3(Cl)[C@@H](O)C[C@]2(C)[C@@]1(O)C(=O)CO | inactive
28 | CCCCC(=O)O[C@]1(C(=O)CO)CC[C@H]2[C@@H]3CCC4=CC(=O)CC[C@]4(C)[C@H]3[C@@H](O)C[C@@]21C | inactive
29 | CCCCCCCCCCCCCCNCCO | inactive
30 | CCCCCCCCCCCCCCCC[N+](C)(C)CCN(Cc1ccc(OC)cc1)c1ncccn1 | 13.3 µM (active)
31 | CC(=O)OCC(=O)[C@@]12N=C(C)O[C@@H]1C[C@H]1[C@@H]3CCC4=CC(=O)C=C[C@]4(C)[C@H]3[C@@H](O)C[C@@]12C | inactive
32 | COc1cccc2c1C(=O)c1c(O)c3c(c(O)c1C2=O)C[C@@](O)(C(=O)CO)C[C@@H]3O[C@H]1C[C@H](N)[C@H](O)[C@H](C)O1 | 1.88 µM (active)
33 | Cc1ccc(Nc2c(F)cccc2Cl)c(CC(=O)O)c1 | inactive
34 | O=C(CCN1CCC(c2ccccc2)C1)c1ccc2c(c1)OCCO2 (stereo not given) | inactive
35 | CC[C@@H](CO)NCCN[C@@H](CC)CO | inactive
36 | C[C@]12CCC(=O)C=C1[C@@H]1C[C@@H]1[C@H]1[C@@H]3[C@@H]4C[C@@H]4[C@@]4(CCC(=O)O4)[C@@]3(C)CC[C@@H]12 | inactive
37 | NC(CS)C(=O)O (stereo not given) | inactive
38 | CCCCCC=CCC=CCCCCCCCC(=O)OCC | inactive
39 | COC(=O)CCc1ccc(OCC(O)CNC(C)C)cc1 (stereo not given) | inactive
40 | N[C@@H](CCC(=O)N[C@@H](CS)C(=O)NCC(=O)O)C(=O)O | inactive
